The text below walks through data of PMC12529666, “Dysregulation of AGO2-miRNA dynamics underlies the AGO2-associated Lessel–Kreienkamp syndrome”.

Holding throughout (assay): RNA Bind-n-Seq (nitrocellulose filter binding and sequencing); miR-122 guide loaded in AGO2; 60 min incubation; 30 mM Tris pH 8.0, 100 mM potassium acetate, 2 mM magnesium acetate, 0.5 mM TCEP, 0.005% NP-40, 0.01 mg/ml yeast tRNA; 3 nM AGO2-miR-122, 100 nM RNA library; 60; high values mean tight binding
What all share (details): protein: recombinant; tags: His6 (N-terminal, pFastBac HTA)

Assay [1] concerns the target AGO2 WT (phosphosite mutant background) (Homo sapiens, UniProt Q9UKV8 1-859, S387D;S824A;S828D;S831D;S834A). The procedure, abridged:
(§1)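 Fold enrichment is each target's read fraction divided by its read fraction in the input library. Sf9 insect cells expressed His-tagged AGO2 from baculovirus; the protein was loaded with a synthetic guide RNA and purified by Ni-NTA and a biotinylated capture oligo. The bound RNA was extracted, reverse-transcribed, barcode-amplified and sequenced on Illumina.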

For another assay, the target named is AGO2 L192P (Homo sapiens, UniProt Q9UKV8 1-859, L192P;S387D;S824A;S828D;S831D;S834A). The procedure, abridged: as §1
AGO2 L192P, sequence (Q9UKV8 whole entry L192P/S387D/S824A/S828D/S831D/S834A): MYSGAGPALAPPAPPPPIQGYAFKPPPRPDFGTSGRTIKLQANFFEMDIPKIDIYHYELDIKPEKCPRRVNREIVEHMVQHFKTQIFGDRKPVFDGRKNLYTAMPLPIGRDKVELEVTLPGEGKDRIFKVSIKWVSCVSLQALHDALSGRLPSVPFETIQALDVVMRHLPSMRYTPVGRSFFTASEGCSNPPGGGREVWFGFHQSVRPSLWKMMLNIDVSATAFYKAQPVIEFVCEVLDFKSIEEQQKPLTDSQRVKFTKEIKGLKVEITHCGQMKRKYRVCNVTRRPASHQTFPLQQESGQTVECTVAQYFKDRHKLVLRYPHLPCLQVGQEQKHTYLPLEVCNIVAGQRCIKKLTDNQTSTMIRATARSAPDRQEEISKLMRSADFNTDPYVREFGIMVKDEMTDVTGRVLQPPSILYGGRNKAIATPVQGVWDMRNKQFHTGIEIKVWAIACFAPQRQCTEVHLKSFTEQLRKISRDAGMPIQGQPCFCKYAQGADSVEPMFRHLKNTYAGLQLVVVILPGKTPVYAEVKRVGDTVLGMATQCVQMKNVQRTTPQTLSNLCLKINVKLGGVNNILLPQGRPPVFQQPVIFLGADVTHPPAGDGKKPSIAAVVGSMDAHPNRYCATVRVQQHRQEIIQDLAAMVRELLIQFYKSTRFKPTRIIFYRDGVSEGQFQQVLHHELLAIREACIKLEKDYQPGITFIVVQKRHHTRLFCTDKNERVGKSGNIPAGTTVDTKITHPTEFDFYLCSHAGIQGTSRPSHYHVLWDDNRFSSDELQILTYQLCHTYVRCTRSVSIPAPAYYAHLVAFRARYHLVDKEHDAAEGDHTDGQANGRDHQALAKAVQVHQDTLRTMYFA
In the next assay the target is AGO2 A367P (Homo sapiens, UniProt Q9UKV8 1-859, A367P;S387D;S824A;S828D;S831D;S834A). The method, boiled down: as §1
AGO2 A367P, sequence (Q9UKV8 whole entry A367P/S387D/S824A/S828D/S831D/S834A): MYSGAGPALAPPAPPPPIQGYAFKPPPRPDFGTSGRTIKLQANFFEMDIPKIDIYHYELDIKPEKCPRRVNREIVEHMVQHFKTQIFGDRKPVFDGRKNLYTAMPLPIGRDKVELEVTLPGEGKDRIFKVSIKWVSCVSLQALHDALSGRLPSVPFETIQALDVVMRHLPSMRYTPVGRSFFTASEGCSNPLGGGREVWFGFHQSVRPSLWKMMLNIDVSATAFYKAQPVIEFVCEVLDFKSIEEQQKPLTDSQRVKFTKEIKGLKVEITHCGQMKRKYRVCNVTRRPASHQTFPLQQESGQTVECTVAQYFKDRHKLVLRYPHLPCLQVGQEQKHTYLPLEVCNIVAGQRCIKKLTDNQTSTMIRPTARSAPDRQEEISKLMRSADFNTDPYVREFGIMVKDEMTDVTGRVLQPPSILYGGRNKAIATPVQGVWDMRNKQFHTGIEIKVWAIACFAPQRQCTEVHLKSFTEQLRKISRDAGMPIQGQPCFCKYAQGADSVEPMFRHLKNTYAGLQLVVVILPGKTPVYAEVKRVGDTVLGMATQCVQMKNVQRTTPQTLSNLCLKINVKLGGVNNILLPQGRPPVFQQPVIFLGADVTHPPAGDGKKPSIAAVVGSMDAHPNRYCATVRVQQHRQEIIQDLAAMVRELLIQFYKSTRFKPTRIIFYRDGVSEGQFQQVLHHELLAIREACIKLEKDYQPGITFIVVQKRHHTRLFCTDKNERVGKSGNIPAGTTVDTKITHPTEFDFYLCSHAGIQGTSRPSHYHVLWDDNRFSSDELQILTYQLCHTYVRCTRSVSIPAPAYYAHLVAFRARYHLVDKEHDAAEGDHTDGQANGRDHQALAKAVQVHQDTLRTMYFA
A further assay deals with AGO2 T357M (Homo sapiens, UniProt Q9UKV8 1-859, T357M;S387D;S824A;S828D;S831D;S834A). The method, boiled down: as §1
AGO2 T357M, sequence (Q9UKV8 whole entry T357M/S387D/S824A/S828D/S831D/S834A): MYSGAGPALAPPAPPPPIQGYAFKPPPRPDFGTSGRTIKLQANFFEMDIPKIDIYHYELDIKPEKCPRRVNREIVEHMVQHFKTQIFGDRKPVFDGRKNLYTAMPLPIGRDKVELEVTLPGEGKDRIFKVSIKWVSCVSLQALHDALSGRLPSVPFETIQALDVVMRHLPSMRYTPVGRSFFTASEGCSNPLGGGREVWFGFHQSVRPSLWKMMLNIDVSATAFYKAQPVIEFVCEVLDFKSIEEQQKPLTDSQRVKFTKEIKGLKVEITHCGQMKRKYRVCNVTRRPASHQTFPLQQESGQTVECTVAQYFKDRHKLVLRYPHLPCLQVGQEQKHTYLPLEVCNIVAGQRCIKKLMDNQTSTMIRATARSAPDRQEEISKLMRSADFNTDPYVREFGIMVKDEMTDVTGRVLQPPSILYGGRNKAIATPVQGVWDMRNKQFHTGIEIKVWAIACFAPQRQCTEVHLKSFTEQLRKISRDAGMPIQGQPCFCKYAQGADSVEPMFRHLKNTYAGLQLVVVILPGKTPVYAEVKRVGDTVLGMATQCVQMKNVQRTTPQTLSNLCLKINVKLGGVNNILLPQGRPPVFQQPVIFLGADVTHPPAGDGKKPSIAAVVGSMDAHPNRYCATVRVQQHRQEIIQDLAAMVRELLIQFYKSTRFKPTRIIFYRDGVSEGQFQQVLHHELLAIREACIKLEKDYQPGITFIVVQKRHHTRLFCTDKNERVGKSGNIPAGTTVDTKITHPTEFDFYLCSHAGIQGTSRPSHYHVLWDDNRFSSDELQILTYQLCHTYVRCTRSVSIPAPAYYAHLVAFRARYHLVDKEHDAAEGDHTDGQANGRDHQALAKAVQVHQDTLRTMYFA
The next assay has as its target AGO2 F182del (Homo sapiens, UniProt Q9UKV8 1-859, S387D;S824A;S828D;S831D;S834A;del182-182). The procedure, abridged:
as §1

AGO2 WT (phosphosite mutant background), sequence (Q9UKV8 whole entry S387D/S824A/S828D/S831D/S834A): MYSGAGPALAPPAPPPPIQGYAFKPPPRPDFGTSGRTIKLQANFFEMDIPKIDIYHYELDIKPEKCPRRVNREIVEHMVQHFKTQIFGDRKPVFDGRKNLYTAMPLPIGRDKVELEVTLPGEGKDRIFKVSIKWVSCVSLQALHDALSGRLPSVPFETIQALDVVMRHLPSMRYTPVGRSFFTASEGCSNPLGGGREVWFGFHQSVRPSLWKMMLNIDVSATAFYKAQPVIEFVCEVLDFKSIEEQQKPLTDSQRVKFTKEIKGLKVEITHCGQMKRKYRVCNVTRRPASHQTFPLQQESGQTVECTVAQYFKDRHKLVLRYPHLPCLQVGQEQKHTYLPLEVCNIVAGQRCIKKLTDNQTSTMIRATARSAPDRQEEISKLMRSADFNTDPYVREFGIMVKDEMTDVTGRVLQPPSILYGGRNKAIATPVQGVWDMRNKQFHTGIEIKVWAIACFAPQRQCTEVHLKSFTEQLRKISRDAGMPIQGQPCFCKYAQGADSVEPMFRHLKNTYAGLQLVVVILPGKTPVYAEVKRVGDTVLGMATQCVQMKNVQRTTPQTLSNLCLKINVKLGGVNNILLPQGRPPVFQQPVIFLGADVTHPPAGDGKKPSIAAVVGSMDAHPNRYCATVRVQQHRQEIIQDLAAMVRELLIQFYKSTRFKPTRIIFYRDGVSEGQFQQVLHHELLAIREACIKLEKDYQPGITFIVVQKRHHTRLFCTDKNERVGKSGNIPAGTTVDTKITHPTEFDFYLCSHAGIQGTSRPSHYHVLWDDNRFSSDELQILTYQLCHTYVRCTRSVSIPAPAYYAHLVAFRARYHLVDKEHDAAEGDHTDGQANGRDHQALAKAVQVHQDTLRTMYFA
AGO2 F182del, sequence (Q9UKV8 other isoform, or with tags, fused parts or gaps S387D;S824A;S828D;S831D;S834A;del182-182): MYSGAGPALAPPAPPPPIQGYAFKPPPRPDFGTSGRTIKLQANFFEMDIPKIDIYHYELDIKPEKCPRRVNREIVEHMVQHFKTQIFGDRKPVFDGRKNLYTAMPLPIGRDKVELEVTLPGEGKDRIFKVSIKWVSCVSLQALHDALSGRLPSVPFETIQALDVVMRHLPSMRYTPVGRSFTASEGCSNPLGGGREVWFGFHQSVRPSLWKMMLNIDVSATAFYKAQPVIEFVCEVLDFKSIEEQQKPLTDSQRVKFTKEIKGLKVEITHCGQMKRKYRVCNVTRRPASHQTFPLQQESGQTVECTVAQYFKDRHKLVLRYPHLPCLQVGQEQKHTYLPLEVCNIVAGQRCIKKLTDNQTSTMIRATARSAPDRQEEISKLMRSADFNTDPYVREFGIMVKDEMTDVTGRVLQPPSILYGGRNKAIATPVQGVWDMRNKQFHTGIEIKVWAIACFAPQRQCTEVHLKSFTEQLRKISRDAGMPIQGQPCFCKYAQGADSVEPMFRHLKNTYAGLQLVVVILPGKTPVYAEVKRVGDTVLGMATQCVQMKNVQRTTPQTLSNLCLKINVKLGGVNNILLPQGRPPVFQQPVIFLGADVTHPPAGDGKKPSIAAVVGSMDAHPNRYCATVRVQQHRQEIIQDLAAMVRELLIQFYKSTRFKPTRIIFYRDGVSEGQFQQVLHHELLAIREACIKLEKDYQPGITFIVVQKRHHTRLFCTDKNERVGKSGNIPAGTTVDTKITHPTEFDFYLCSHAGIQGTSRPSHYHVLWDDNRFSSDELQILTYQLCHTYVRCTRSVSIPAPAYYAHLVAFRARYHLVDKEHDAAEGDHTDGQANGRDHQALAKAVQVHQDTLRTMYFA

B1: ACACTCCA (ssRNA)
RNA 1: GAGUUCUACAGUCCGACGAUCCCAACACACUCCACACCUGGAAUUCUCGGGUGCCAA
RNA 2: UGGAGUGUGACAAUGGUGUUUG
DNA 1: GATCGTCGGACTGTAGAACTC
DNA 2: TTGGCACCCGAGAATTCCA
modifications: constant regions annealed to DNA blockers; guide miR-122 5' phosphate
For B1, the binding signal in assay [1] was 229 fold enrichment over input; with AGO2 L192P, 102 fold enrichment over input; in the assay with AGO2 A367P, 155 fold enrichment over input; with AGO2 T357M, 154 fold enrichment over input; with AGO2 F182del, 116 fold enrichment over input.

B2: ATGCTCCA (ssRNA)
RNA 1: GAGUUCUACAGUCCGACGAUCCCAACAUGCUCCACACCUGGAAUUCUCGGGUGCCAA
RNA 2: UGGAGUGUGACAAUGGUGUUUG
DNA 1: GATCGTCGGACTGTAGAACTC
DNA 2: TTGGCACCCGAGAATTCCA
modifications: constant regions annealed to DNA blockers; guide miR-122 5' phosphate
In the case of B2, the binding signal in assay [1] is 0.416 fold enrichment over input; with AGO2 L192P, 3.01 fold enrichment over input; with AGO2 A367P it was 2.6 fold enrichment over input; with AGO2 T357M, 0.765 fold enrichment over input; in the assay with AGO2 F182del it was 2.78 fold enrichment over input.

B3: ACACTCTA (ssRNA)
RNA 1: GAGUUCUACAGUCCGACGAUCCCAACACACUCUACACCUGGAAUUCUCGGGUGCCAA
RNA 2: UGGAGUGUGACAAUGGUGUUUG
DNA 1: GATCGTCGGACTGTAGAACTC
DNA 2: TTGGCACCCGAGAATTCCA
modifications: constant regions annealed to DNA blockers; guide miR-122 5' phosphate
On to B3, for which the binding signal was 0.587 fold enrichment over input in assay [1]; 0.74 fold enrichment over input in the assay with AGO2 L192P; 0.661 fold enrichment over input with AGO2 A367P; 0.72 fold enrichment over input in the assay with AGO2 T357M; 1.96 fold enrichment over input in the assay with AGO2 F182del.

B4: GCATCTCA (ssRNA)
RNA 1: GAGUUCUACAGUCCGACGAUCCCAACGCAUCUCACACCUGGAAUUCUCGGGUGCCAA
RNA 2: UGGAGUGUGACAAUGGUGUUUG
DNA 1: GATCGTCGGACTGTAGAACTC
DNA 2: TTGGCACCCGAGAATTCCA
modifications: constant regions annealed to DNA blockers; guide miR-122 5' phosphate
For B4, the binding signal in assay [1] was 0.126 fold enrichment over input; with AGO2 L192P, 0.567 fold enrichment over input; with AGO2 A367P, 0.316 fold enrichment over input; with AGO2 T357M, 0.605 fold enrichment over input; in the assay with AGO2 F182del it was 0.86 fold enrichment over input.

B5: ACGCTTCA (ssRNA)
RNA 1: GAGUUCUACAGUCCGACGAUCCCAACACGCUUCACACCUGGAAUUCUCGGGUGCCAA
RNA 2: UGGAGUGUGACAAUGGUGUUUG
DNA 1: GATCGTCGGACTGTAGAACTC
DNA 2: TTGGCACCCGAGAATTCCA
modifications: constant regions annealed to DNA blockers; guide miR-122 5' phosphate
With B5, the binding signal in assay [1] was 0.133 fold enrichment over input; with AGO2 L192P, 0.605 fold enrichment over input; with AGO2 A367P, 0.327 fold enrichment over input; with AGO2 T357M, 0.624 fold enrichment over input; with AGO2 F182del, 0.944 fold enrichment over input.

B6: GCGTCCTA (ssRNA)
RNA 1: GAGUUCUACAGUCCGACGAUCCCAACGCGUCCUACACCUGGAAUUCUCGGGUGCCAA
RNA 2: UGGAGUGUGACAAUGGUGUUUG
DNA 1: GATCGTCGGACTGTAGAACTC
DNA 2: TTGGCACCCGAGAATTCCA
modifications: constant regions annealed to DNA blockers; guide miR-122 5' phosphate
In the case of B6, the binding signal in assay [1] is 0.123 fold enrichment over input; with AGO2 L192P, 0.489 fold enrichment over input; with AGO2 A367P, 0.195 fold enrichment over input; with AGO2 T357M, 0.72 fold enrichment over input.

B7: GTACTTCA (ssRNA)
RNA 1: GAGUUCUACAGUCCGACGAUCCCAACGUACUUCACACCUGGAAUUCUCGGGUGCCAA
RNA 2: UGGAGUGUGACAAUGGUGUUUG
DNA 1: GATCGTCGGACTGTAGAACTC
DNA 2: TTGGCACCCGAGAATTCCA
modifications: constant regions annealed to DNA blockers; guide miR-122 5' phosphate
Consider B7, for which the binding signal in assay [1] is 0.125 fold enrichment over input; with AGO2 L192P, 0.53 fold enrichment over input; with AGO2 A367P, 0.347 fold enrichment over input; in the assay with AGO2 T357M it was 0.645 fold enrichment over input; in the assay with AGO2 F182del, 0.936 fold enrichment over input.

B8: ACACTCCG (ssRNA)
RNA 1: GAGUUCUACAGUCCGACGAUCCCAACACACUCCGCACCUGGAAUUCUCGGGUGCCAA
RNA 2: UGGAGUGUGACAAUGGUGUUUG
DNA 1: GATCGTCGGACTGTAGAACTC
DNA 2: TTGGCACCCGAGAATTCCA
modifications: constant regions annealed to DNA blockers; guide miR-122 5' phosphate
Regarding B8, the binding signal in assay [1] was 154 fold enrichment over input; with AGO2 L192P, 99.5 fold enrichment over input; with AGO2 A367P, 140 fold enrichment over input; with AGO2 T357M, 108 fold enrichment over input; in the assay with AGO2 F182del, 91 fold enrichment over input.

B9: ATACTCCG (ssRNA)
RNA 1: GAGUUCUACAGUCCGACGAUCCCAACAUACUCCGCACCUGGAAUUCUCGGGUGCCAA
RNA 2: UGGAGUGUGACAAUGGUGUUUG
DNA 1: GATCGTCGGACTGTAGAACTC
DNA 2: TTGGCACCCGAGAATTCCA
modifications: constant regions annealed to DNA blockers; guide miR-122 5' phosphate
Regarding B9, the binding signal is 0.401 fold enrichment over input in assay [1]; 1.86 fold enrichment over input in the assay with AGO2 L192P; 2.89 fold enrichment over input with AGO2 A367P; 0.632 fold enrichment over input with AGO2 T357M; 3.65 fold enrichment over input with AGO2 F182del.

B10: GTACTCCA (ssRNA)
RNA 1: GAGUUCUACAGUCCGACGAUCCCAACGUACUCCACACCUGGAAUUCUCGGGUGCCAA
RNA 2: UGGAGUGUGACAAUGGUGUUUG
DNA 1: GATCGTCGGACTGTAGAACTC
DNA 2: TTGGCACCCGAGAATTCCA
modifications: constant regions annealed to DNA blockers; guide miR-122 5' phosphate
As to B10, the binding signal is 0.714 fold enrichment over input in assay [1]; 1.62 fold enrichment over input with AGO2 L192P; 3.12 fold enrichment over input with AGO2 A367P; 0.965 fold enrichment over input in the assay with AGO2 T357M; 4.41 fold enrichment over input in the assay with AGO2 F182del.
